High-throughput results as filed in PubChem BioAssay.
The sample as a whole holds a higher share of hits than the screen did.
AMA1-RON2 inh: inhibitors of Plasmodium falciparum AMA1-RON2 interaction. AlphaScreen AMA1-biotinylated RON2 peptide binding. Potency, µM (titrated, usually from 58.2 µM), inactives show top-dose activity change, negative = inhibition, usual class: inhibitors. actives 0.2% (n = 360,000). AID 720542;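 further: potency means the concentration at half of the fitted maximal effect; 0% = vehicle wells and -100% = peptide control; nearly all actives have a fitted effect of over 45% in size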
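AMA1 (3D7) with his tag at 25 nM final met compounds first, then biotinylated RON2 peptide at 25 nM; detection used donor plus acceptor beads, 10 µg/mL apiece, read by AlphaScreen after 30 min at room temperature.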
Shiga inhibitor: Shiga toxin inhibition; actives 9.2% (n = 290,000); inhibition, % at 38.7 µM; Vero cells, Shiga toxin protein synthesis inhibition reporter; in the data active means inhibition mostly above about 28%, no sharp cut-off; inactive means mostly below about 43%; further: 0% is about no effect
SARS PLP yeast: blocks SARS-CoV papain-like protease in a yeast assay; S. cerevisiae expressing SARS-CoV PLpro, growth rescue; actives 0.19% (n = 330,000); Potency, µM (highest dose often 32.9 µM), without a hit: at the highest dose activity, positive = growth rescue, actives largely listed as activators; calls by dose curve; further: potency means the concentration at half of the fitted maximal effect; 0% is about no effect; nearly all actives have a fitted effect of over 55% in size
CHX counter: affects cycloheximide protein synthesis inhibition readout, counter-screen | cell reporter, cycloheximide protein synthesis inhibition counterscreen | max response, % | actives 12% (n = 300,000) | AID 2314; in the data active means max response mostly above about 13%, no sharp cut-off; inactive means mostly below about 14%; further: read at 38.3 µM for the half of the compounds with a filed dose; 0% is about no effect
AmpC no deterg: inhibitors of E. coli AmpC beta-lactamase without detergent; AmpC nitrocefin hydrolysis, absorbance 480 nm, 0.0001% Triton; AID 485341; Potency, µM (series often up to 57.1 µM), without a hit: at the top dose activity change, negative = inhibition, hits mostly inhibitors; P00811; actives 0.52% (n = 330,000);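 further: potency means the concentration at half of the fitted maximal effect; plate controls were no compound for no effect and no enzyme for full effect; nearly all actives have a fitted effect of over 20% in size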
Target sequence (P00811 whole entry, looked up): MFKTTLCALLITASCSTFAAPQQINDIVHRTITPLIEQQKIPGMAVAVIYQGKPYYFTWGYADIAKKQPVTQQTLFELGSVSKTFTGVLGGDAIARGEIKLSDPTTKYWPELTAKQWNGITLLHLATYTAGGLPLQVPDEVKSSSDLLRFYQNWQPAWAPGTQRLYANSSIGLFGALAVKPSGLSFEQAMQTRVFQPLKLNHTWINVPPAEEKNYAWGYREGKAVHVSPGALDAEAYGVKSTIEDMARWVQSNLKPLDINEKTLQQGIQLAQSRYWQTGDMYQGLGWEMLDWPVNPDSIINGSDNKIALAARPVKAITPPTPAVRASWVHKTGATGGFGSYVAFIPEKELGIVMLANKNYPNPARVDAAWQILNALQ
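AmpC (5.3 nM in the dispensed reagent) in 20 mM phosphate pH 7.0 with 0.01% (detergent screen) or 0.0001% Triton X-100 was preincubated with compounds for 15 min at room temperature. Nitrocefin was then added from an 800 uM solution, and hydrolysis was followed at 480 nm.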
AmpC inh detg: blocks E. coli AmpC beta-lactamase in detergent assay. Potency, µM (highest dose often 114 µM), without a hit: at the highest dose activity change, negative = inhibition, most hits filed as inhibitors. AmpC hydrolysis of nitrocefin, absorbance 480 nm, 0.01% Triton. actives 0.041% (n = 370,000). P00811. AID 485294;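 further: potency means the concentration at half of the fitted maximal effect; 0% = no-compound wells and -100% = no-enzyme wells; nearly all actives have a fitted effect of over 25% in size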
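AmpC (5.3 nM in the dispensed reagent) in 20 mM phosphate pH 7.0 with 0.01% (detergent screen) or 0.0001% Triton X-100 was preincubated with compounds for 15 min at room temperature. Nitrocefin was then added from an 800 uM solution, and hydrolysis was followed at 480 nm.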
An asterisk follows results filed as active; i = inactive; ? = inconclusive; · = not tested or not shown; + = active, no number; [ ] = another dose, or the depositor's remark. Unless noted, the call rests on the fitted dose curve; in most records, active means well fitted curve in the direction sought with a large enough effect; inconclusive means small, poorly fitted or top-dose-only effect, or another doubt; inactive means no such curve, though single readings can be large; an effect the other way counts as inactive or inconclusive.

SMILES | AMA1-RON2 inh | Shiga inhibitor | SARS PLP yeast | CHX counter | AmpC no deterg | AmpC inh detg
O=C(COc1ccc2c(c1)OCO2)Nc1ccc2c(c1)oc1ccccc12 | -6% | -1 | -3% | 4 | -50% | -9%
COc1cc(-c2[nH]nc3c2C(c2ccco2)C(C#N)=C(N)O3)cc(OC)c1OC (stereo not drawn) | 12% | -10 | 0% | -3 | -20% | 5%
Cc1cc2oc(=O)cc(-c3ccccc3)c2c(C)c1-c1ccc(O)cc1 | -2% | i | -78% | 2 | -17% | ·
CC(NC(=O)C1CCN(S(=O)(=O)N2CCC3(CC2)OCCO3)CC1)c1ccccc1 (stereo not drawn) | 4% | -4 | -5% | -2 | -11% | 6%
O=C1CCCN1c1ccc(S(=O)(=O)NCCc2ccc(Cl)cc2)cc1 | 1% | -12 | -6% | 1 | -7% | 4%
On1c(-c2ccccc2)nc2ncccc21 | 4% | -6 | 0% | -5 | -14% | -4%
CON(C)C(=O)Nc1ccc(Br)c(Cl)c1 | · | 54* | · | 27* | · | ·
O=C(CSc1nc2ccccc2n1CCc1ccccc1)NC1CCS(=O)(=O)C1 (stereo not drawn) | 40% | -13 | 3% | -1 | 35% | ?
CCCCNC(=O)CCC(=O)Nc1ccc2nc(N3CCCCC3)cc(C)c2c1 | 30% | 63* | 4% | 31* | 66% | 1%
COc1ccc(-c2c(C)c3ccc(OCC(C)=O)cc3oc2=O)cc1 | · | 110* | 2% | 49* | -4% | ?
O=C(Nc1ccccc1Cl)NC1(C(=O)N2CCC(O)CC2)CCCCC1 | 3% | -10 | 2% | 2 | 2% | -4%
COc1cccc(CNc2cnc3ccccc3c2)c1O | 1% | 44* | -2% | 30* | -9% | 2%
CCCN1C(=O)/C(=C/c2ccc3c(c2)OCO3)NC1=S | 27% | 5 | 6% | 11 | -28% | ?
COc1cccc(/C=N/NC(=O)CN(C2=NS(=O)(=O)c3ccccc32)c2ccccc2)c1 | 18%[2.32 µM] | -10 | 5% | -5 | -2% | -15%
Cc1ccc(-c2nc(-c3ccncc3)no2)cc1C | -4% | 133* | 0% | 52* | -2% | -2%
CCCCc1nc2cc(C(=O)N3CCC(OC)CC3)ccc2o1 | 2% | 44* | -4% | 27* | 23% | -6%
COc1ccc(C(=O)NCc2csc(-c3cccs3)n2)cc1 | 1% | 13 | -2% | 1 | -29% | 3%
CCCCn1c(CN(C)Cc2ccccc2)nc2c1c(=O)n(C)c(=O)n2C | 4% | 13 | -1% | -4 | ? | -1%
O=C(NCCc1ccccc1)Nc1ccc2c(c1)OCO2 | -12% | 156* | -1% | 61* | -21% | 1%
COc1cc(SC)ccc1C(=O)NCCCOC(C)C | 0% | 14 | 1% | 13* | -6% | -12%
COCCn1c(C)cc(C(=O)COc2nc3ccccc3nc2C)c1C | -8% | 1 | 7% | 1 | -8% | -5%
COCCC1CCCCN1C(=O)c1ccc2nc(Cc3ccccc3F)oc2c1 (stereo not drawn) | -7% | 97* | -10% | 61* | 110% | -1%
O=S1(=O)CC(N2CCN(c3ccccn3)CC2)CN1Cc1ccccc1 (stereo not drawn) | 40% | · | · | · | · | ·
Cc1ccc(S(=O)(=O)N2C[C@H]3C(=O)C[C@@H](c4ccccc4)N(S(=O)(=O)c4ccc(C)cc4)[C@H]3C[C@H]2c2cccc(Cl)c2)cc1 | 5% | · | · | · | · | ·
COc1cccc(C(C)NC(=O)C2CCCO2)c1 (stereo not drawn) | -2% | 2 | -7% | -5 | -14% | 1%
SMILES | AMA1-RON2 inh | Shiga inhibitor | SARS PLP yeast | CHX counter | AmpC no deterg | AmpC inh detg
COc1ccc(S(=O)(=O)NCCCCCC(=O)NCCCN2CCOCC2)cc1 | 19% | -13 | 13% | -3 | 0% | -3%
O=C1/C(=C/c2ccccc2)CCC1C1CCCC1 (stereo not drawn) | -22% | 76* | 4% | 40* | -12% | -14%
CC(=O)Nc1ccc(S(=O)(=O)N(C)CC(=O)OC(C)C(=O)NC2CCCCC2)cc1 (stereo not drawn) | 19% | · | 2% | · | -17% | -26%
O=C(Nc1sc(-c2ccccc2)cc1C(=O)O)c1ccccc1 | 12% | 52* | -7% | 35* | -31% | -1%
COCCNC(=O)NC12CC3CC(CC(C3)C1)C2 | 9% | -3 | 0% | -3 | -21% | -3%
O=C(Nc1nc2cc3c(cc2s1)OCO3)c1cccc(N2C(=O)CCC2=O)c1 | -8% | 50* | -1% | 25* | -10% | 2%
CN(C)S(=O)(=O)N1CCc2ccccc21 | -23% | -6 | 0% | -3 | -4% | ?
COc1cccc(Nc2nc(-c3sc(NC(=O)c4ccco4)nc3C)cs2)c1 | 17% | 34 | 3% | 7 | -29% | -1%
CCOc1ccc(NC(=O)CN2CC(c3ccccc3)CC2=O)cc1 (stereo not drawn) | -1% | 19 | 0% | -1 | 2.5µM* | -15%
Cc1noc(C)c1S(=O)(=O)N(CC(=O)NCCc1ccc(Cl)cc1)c1ccc(C(C)C)cc1 | · | · | · | · | · | 0%
CCOc1ccc(NC(=O)C(c2ccccn2)N(C(=O)CCl)c2ccc(F)cc2)cc1 (stereo not drawn) | 8% | + | 8% | 32* | -9% | 2%
Cc1cccc(NC(=S)NNC(=O)c2ccccc2Br)c1 | -1% | 78* | ? | 20* | -23% | ?
Cn1nnnc1SCCCNCc1ccc(-c2cccc(Cl)c2)o1 | · | · | · | · | · | 0%
CCCOc1ccc(OCCSc2nnc(N)s2)cc1 | 0% | 95* | -8% | 26* | -27% | 1%
Cc1ccccc1-c1noc(C2CCCCC2)n1 | 0% | 27 | 4% | 20 | -2% | -7%
Brc1ccccc1C1CC(c2ccccc2)=Nc2ccccc2N1 (stereo not drawn) | -3% | 91* | -50% | 97* | -37% | -6%
N#C/C(=C\c1cccnc1)C(=O)Nc1cccc2ccccc12 | 13%[11.6 µM] | -4 | -16% | 12 | -12% | -2%
COc1ccccc1NC(=S)N1CCCc2ccccc21 | 5% | 6 | 5% | 5 | -18% | -9%
Cc1c(C(=O)N/N=C/c2ccncc2)no[n+]1[O-] | 76% | -3 | 0% | 21* | -9% | 5%
O=C(Nc1ccccc1)Nc1cccc(Cl)c1Cl | 20% | + | -62% | 37* | -35% | -7%
Cc1nc(/C(N)=N/OC(=O)c2ccc(Cl)cc2)c(C(F)(F)F)o1 | 0% | 46* | -1% | 46* | 9% | -1%
COc1ccc2[nH]c(C(=O)NCc3ccccc3)cc2c1 | 0% | 34 | 0% | 8 | -22% | 4%
O=C(NCCC(c1ccccc1)c1ccccc1)c1cnc2sccn2c1=O | -3% | -4 | -1% | -3 | -9% | -6%
CCOC(=O)c1cc(NC(=O)COC)ccc1O | · | -21 | -1% | 1 | -7% | 3%
N#C/C(=N\Nc1ccccc1)C(=N)N1CCCCC1 | -3% | 61* | -7% | 28* | -24% | -15%
